Screens (PubChem)
TDP1 cell noCPT – qHTS for Inhibitors of human tyrosyl-DNA phosphodiesterase 1 (TDP1): qHTS in cells in absence of CPT. Potency, µM (doses to about 46.2 µM), most hits filed as inhibitors. DT40 Tdp1-/- hTDP1 cells, no CPT, ATP luminescence, 48 h. 420,000 compounds, 15% hits; also: nearly all actives have a fitted effect of over 55% in size
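A cellular qHTS used chicken DT40 cells lacking endogenous Tdp1 but carrying stably transfected human TDP1. Compounds were applied without camptothecin, and cell growth kinetics were judged by ATP-dependent luminescence after ≥48 hr.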
TGFb SMAD3 inh – inhibitors of TGF-b signaling | HepG2 CAGA-GFP TGF-b/SMAD3 reporter, GFP fluorescence, 18 h; TGF-beta stimulated, 500 pg/mL final | Potency, µM (series often up to 46.1 µM), hits mostly inhibitors | 410,000 compounds, 1.2% hits | AID 588855; also: nearly all actives have a fitted effect of over 65% in size
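Per well, imaged GFP fluorescence of HEPG2 CAGA-GFP cells gives the signal; cells get compound, then TGF-beta (500 pg/mL final), 18 h at 37 degrees C; %Activity versus -TGF-beta and +DMSO controls.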
HT1080-NT tox – kills 2HG-producing HT-1080-NT fibrosarcoma cells | HT-1080-NT fibrosarcoma viability, CellTiter-Glo ATP luminescence, 48 h | Potency, µM (series often up to 46.1 µM), actives largely listed as cytotoxic | 360,000 compounds, 1.6% hits;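 also: NT is the 2HG producing partner of a matched IDH1 knockdown line; nearly all actives have a fitted effect of over 55% in size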
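Viability by CellTiter-Glo luminescence after 48 h compound exposure at 37C of HT-1080-NT cells (750/well, RPMI, 5% FBS). % activity scaled between DMSO wells and medium-only wells, then curve-fitted and categorized by curve class.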
HepG2 tox – HepG2 cytotoxicity, counter-screen for TGF-b inhibitors; 410,000 compounds, 0.76% hits; Potency, µM (series often up to 46.1 µM), hits mostly cytotoxic; HepG2 CAGA-GFP viability, ATP luminescence, 18 h
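CellTiter-Glo luminescence gave cytotoxicity after 18 hours at 37 degrees C. The cells were HepG2 CAGA-GFP in 1% FBS DMEM, stimulated with 500 pg/mL TGF-beta after compound addition. %Activity was normalised to no-cell wells (complete cell-killing) and DMSO (no toxicity), and curves were fitted and classified.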
TDP1 cell CPT – DT40-hTDP1 cell growth loss with CPT. chicken DT40 Tdp1-/-;hTDP1 cells + 20 nM CPT, ATP luminescence, 48 h. 420,000 compounds, 12% hits. Potency, µM (highest dose often 46.2 µM), actives largely listed as inhibitors; also: nearly all actives have a fitted effect of over 55% in size
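Cell growth measured by CellTiter-Glo luminescence after a minimum 48 h, 37 C compound exposure with 20 nM CPT in Tdp1-knockout DT40 cells stably expressing hTDP1, seeded 400/well; qHTS titration format.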
HT1080 IDH1KD tx – HT-1080 IDH1 knockdown cell toxicity (counter line); AID 686971; Potency, µM (highest dose often 46.1 µM), hits mostly cytotoxic; HT-1080 IDH1 knockdown viability, ATP luminescence, 48 h; 360,000 compounds, 2% hits
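Cytotoxicity counter-line: IDH1KD HT-1080, 48 h, CellTiter-Glo. Curves classed by r2, magnitude and activity.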
A number is an active result; 0 = inactive; ? = inconclusive; - = not tested or not shown; [ ] = dose if it differs, or a comment. This is a sample that favours compounds with a hit; in the whole collection about 17% have one here. Calls follow the shape of the dose curve; as a rule, active = well fitted curve in the direction sought with a large enough effect; inconclusive = small, poorly fitted or top-dose-only effect, or another doubt; inactive = no such curve, though single readings can be large; an effect the other way counts as inactive or inconclusive.

SMILES	TDP1 cell noCPT	TGFb SMAD3 inh	HT1080-NT tox	HepG2 tox	TDP1 cell CPT	HT1080 IDH1KD tx
CCCCc1ccc(NC(=O)c2ccc(=O)n(Cc3cccc(C)c3)c2)cc1	18µM	?	-	0	?	-
O=C(C1CCCN(S(=O)(=O)c2ccc(Br)s2)C1)N1CCN(c2ccccc2)CC1 (stereo unspecified)	13µM	?	0	0	18.4µM	0
CCCn1c(=N)c(C(=O)NC(C)c2ccccc2)cc2c(=O)n3ccccc3nc21 (stereo unspecified)	?	0	-	0	?	-
N#Cc1ccccc1Cn1cc(/C=N/Nc2ccc([N+](=O)[O-])cn2)c2ccccc21	23.1µM	0	0	0	?	0
CC(O)(c1cccnc1)c1nc(-c2ccc(F)c(Cl)c2)cs1 (stereo unspecified)	?	0	?	0	?	?
CC1(C)CC(O)C(C(O)c2cccc([N+](=O)[O-])c2)C(C)(C)N1 (stereo unspecified)	0	0	0	0	0	0
OCC1(Cc2ccccc2)CCN(Cc2ccc(C(F)(F)F)cc2)CC1	18µM	?	0	0	23µM	0
Cc1nn(-c2ccccc2)c(OC(=O)c2ccccc2F)c1S(=O)(=O)c1ccccc1	0	0	-	0	0	-
CC(=O)NC(c1cccc(F)c1)c1nc(-c2cc3ccccc3o2)cs1 (stereo unspecified)	20.6µM	0	?	0	?	?
CCCCSCCCNC(=O)c1cn(CC)c2ccc(S(=O)(=O)N(C)C3CCCCC3)cc2c1=O	16µM	0	-	0	?	-
Cc1cc(C)nc(NS(=O)(=O)c2ccc(NC(=O)CSc3nc4ccccc4[nH]3)cc2)n1	0	?	0	0	0	0
CCOC(=O)c1c(NC(=O)CN2CCCCC2)sc(CN(C)C)c1-c1ccccc1	?	0	0	0	?	0
C=C1CCC[C@]2(C)C[C@H]3OC(=O)C(CNCC(C)C)[C@H]3CC12 (stereo partly specified)	16µM	?	?	0	?	?
Cn1c(=O)n(C)c2cc(S(=O)(=O)NCc3ccccc3)ccc21	?	0	0	0	?	0
Cc1cccc(-c2nc(CN3CCCC(C(=O)NCc4ccc(Cl)cc4)C3)c(C)o2)c1 (stereo unspecified)	7.3µM	?	-	0	0	-
COc1ccc(OC)c(NC(=O)c2cccc(NC(=O)c3ccco3)c2)c1	?	0	?	0	?	0
CSc1cccc(NC(=O)CC(c2cccs2)N2Cc3ccccc3C2=O)c1 (stereo unspecified)	?	?	-	0	16.4µM	-
CC(COc1ccccc1)NN (stereo unspecified)	0	-	-	-	0	-
O=C(CN(C(=O)c1ccc2c(c1)OCCO2)c1ccccc1)NCC1CCCO1 (stereo unspecified)	0	0	0	0	0	0
Cc1c2cnn(-c3ccccc3)c(=O)c2c(C)n1CC(=O)N1CCN(c2cccc(Cl)c2)CC1	13µM	0	-	0	18.4µM	-
COc1ccccc1/C=C/C(=O)Nc1cccc(S(=O)(=O)N2CCOCC2)c1	?	0	0	0	?	0
COc1ccccc1NC(=O)C1CCN(C(=O)c2sc3nc[nH]c(=O)c3c2C)CC1	0	0	-	0	0	-
COc1cccc(C2(O)C(=O)Nc3ccccc32)c1 (stereo unspecified)	0	0	0	0	0	0
O=C(NC12CC3CC(CC(C3)C1)C2)N(Cc1ccccc1)Cc1ccncc1	18µM	0	0	0	13µM	0
O=C(COc1ccccc1[N+](=O)[O-])NCC1(N2CCOCC2)CCCCC1	21µM	0	0	0	?	0
SMILES	TDP1 cell noCPT	TGFb SMAD3 inh	HT1080-NT tox	HepG2 tox	TDP1 cell CPT	HT1080 IDH1KD tx
CCOc1ccc(NS(=O)(=O)c2ccc(-c3coc(C)n3)cc2)cc1	?	0	0	0	?	0
Cc1ccc2nc(-c3cccc(Br)c3)c(Cc3ccccn3)n2c1	?	0	0	0	21µM	?
Clc1ccc(-c2cn(-c3nc4ccccc4s3)nn2)cc1	0	-	0	-	0	0
CCOC(=O)C1(CCc2ccccc2)CCN(Cc2ccc(O)cc2)CC1	21µM	?	0	0	16µM	0
Cc1ccn2c(Nc3ccc(F)cc3)c(-c3ccc(C)o3)nc2c1	?	?	-	0	16.4µM	-
COc1ccc(N2C(=O)CSC23C(=O)N(CC(=O)Nc2ccccc2F)c2ccccc23)cc1 (stereo unspecified)	0	0	-	0	0	-
O=C1CC(c2cc([N+](=O)[O-])ccc2Cl)c2c(ccc3ccccc23)N1 (stereo unspecified)	15µM	?	?	0	16µM	?
CCN1CCN(c2nc(-c3ccccn3)nc3ccccc23)CC1	20.6µM	0	8.91µM	0	?	10µM
Cc1cc(C)c(S(=O)(=O)c2cccc(Cl)c2)c(=O)[nH]1	0	0	0	0	0	0
COc1ccc(C2NC(c3ccc4c(c3)OCO4)=CC(c3ccccc3O)N2)cc1OC (stereo unspecified)	18µM	0	-	0	13µM	-
Cn1nccc1NC(=O)CC1(CC(=O)O)CCCCC1	0	0	0	0	0	0
CCN(c1ccccc1)S(=O)(=O)c1cc(C(=O)Nc2ccc(F)c(F)c2)ccc1F	?	11µM	15µM	0	23µM	?
Cc1cc(-n2c(C)cc(C(=O)COc3ccc([N+](=O)[O-])cc3)c2C)no1	?	0	0	0	?	0
